Common to all, as to assay type: functional
Assay [1] addresses Solute carrier family 2, facilitated glucose transporter member 1 (Homo sapiens) (UniProt P11166). As to the kind of experiment: ST_JUDE_LEISH: Cytotoxicity at 2uM final concentration against transgenic Leishmania Mexicana promastigotes LmGLUT1 that are glucose transport deficient and complemented with the human glucose transporter GLUT1. Activity is measured by DNA content using SYBR green in vitro.

Assay [2] concerns the target Hexose transporter 1 (Plasmodium falciparum) (UniProt O97467). Briefly: ST_JUDE_LEISH: Cytotoxicity at 2uM final concentration against transgenic Leishmania Mexicana promastigotes LmPfHT that are glucose transport deficient and complemented with the Plasmodium falciparum hexose transporter. Activity is measured by DNA content using SYBR green in vitro.
Assay [3] has as its target Glucose transporter (Leishmania mexicana) (UniProt O61059). Briefly: ST_JUDE_LEISH: Cytotoxicity at 2uM final concentration against transgenic Leishmania Mexicana promastigotes LmGT2 that are glucose transport deficient and complemented with the L. Mexicana glucose transporter 2. Activity is measured by DNA content using SYBR green in vitro.

As usually defined, the inhibition is the drop in the measured response relative to a control, in per cent.

Chain of Solute carrier family 2, facilitated glucose transporter member 1 (Homo sapiens) (P11166 whole entry): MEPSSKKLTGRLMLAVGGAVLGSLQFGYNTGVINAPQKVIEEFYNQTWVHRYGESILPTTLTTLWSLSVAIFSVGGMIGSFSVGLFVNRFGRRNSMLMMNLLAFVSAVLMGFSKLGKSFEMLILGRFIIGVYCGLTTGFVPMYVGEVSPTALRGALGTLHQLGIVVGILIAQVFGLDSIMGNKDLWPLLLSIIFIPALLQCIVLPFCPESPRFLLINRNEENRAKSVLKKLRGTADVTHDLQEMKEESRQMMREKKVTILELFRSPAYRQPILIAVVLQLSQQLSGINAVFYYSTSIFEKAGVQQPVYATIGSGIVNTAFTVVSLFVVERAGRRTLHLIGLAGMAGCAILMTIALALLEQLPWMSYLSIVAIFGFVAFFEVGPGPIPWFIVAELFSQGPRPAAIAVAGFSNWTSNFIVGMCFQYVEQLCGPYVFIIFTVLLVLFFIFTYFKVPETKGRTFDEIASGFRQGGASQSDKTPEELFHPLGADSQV

As for `COc1ccc(CN2CCN(CCCCNC(=O)c3ccc(NC(=O)c4ccc(Cl)cc4)cc3)CC2)c(OC)c1`, the results for the inhibition in assay [1], in assay [2] and in assay [3] were 6.23%, 4.9% and 6.03%, respectively.
In the same order, the values of `Cc1ccc(Nc2cc(C)nn2-c2nc(C)cc(O)n2)cc1` are 75.4%, 73.6% and 67.6%.
The corresponding values for `c1ccc2nc(NCCCCCCCCNc3ccc4ccccc4n3)ccc2c1` are 5.37%, 3.68% and 4.58%.
Consider `O=c1cc(NCCC(CNCc2ccoc2)NCc2cc(Br)cc(Br)c2)[nH]c2ccccc12` (centres undefined), for which the results for the inhibition in assay [1], in assay [2] and in assay [3] were 6.77%, 6.66% and 9.4%, respectively.
For the molecule `O=C(COc1ccc(C(=O)c2ccccc2)cc1)Nc1nccs1`, the results for the inhibition in assay [1], in assay [2] and in assay [3] were 0.24%, 0.43% and -3.28%, respectively.
The corresponding values for `Cc1ccc(C(CC(=O)Nc2nccs2)c2ccc(OC(C)C)cc2)cc1` (centres undefined) are -1.83%, 0.63% and -1.31%.
The corresponding values for `c1ccc(Oc2ccc(Nc3nncc4ccccc34)cc2)cc1` are 1.62%, 0.25% and -4.56%.
The corresponding values for `N#Cc1ccc(N2CCN(Cc3cccc(-c4ccc(-c5nc6cc(C(F)(F)F)ccc6[nH]5)cc4)c3)CC2)nc1` are 4.01%, 6.49% and 0.17%.
Consider `Oc1ccc(-c2cncc(NCc3ccc(F)c(F)c3)c2)cc1`, for which the figures for the inhibition in assay [1], in assay [2] and in assay [3] were 7.16%, 7.41% and 7.98%, respectively.
The corresponding values for `Oc1ccc(CCNCCCCCCNCCc2ccc(Cl)cc2)c(Cl)c1O` are -2.47%, -4.06% and -1.17%.
The corresponding values for `CC(C)(C)c1nn(-c2ccccc2)c2[nH]c(=O)c(CNCc3ccccc3)cc12` are 2.76%, 2.02% and 3.75%.
In the same order, the values of `Cc1oc(-c2ccc(Cl)cc2)cc1C(=O)NCCC1CCN(CCCCCNC(=O)/C=C/c2ccc(Cl)c(Cl)c2)CC1` are -0.57%, -1.53% and -2.41%.
As to `Cc1cccc2nc(-c3ccc(-c4ccc(NC(=O)NCc5ccccc5)cc4)s3)[nH]c12`, the inhibition came to 3.85% in assay [1], 4.61% in assay [2] and 1.02% in assay [3].
